# ChEMBL document CHEMBL3433997, “St. Jude Leishmania screening dataset” (2016)
# Tests used:
# Type in all cases: functional
# [1] = target: Solute carrier family 2, facilitated glucose transporter member 1 (Homo sapiens) (UniProt P11166); experiment: ST_JUDE_LEISH: Cytotoxicity at 2uM final concentration against transgenic Leishmania Mexicana promastigotes LmGLUT1 that are glucose transport deficient and complemented with the human glucose transporter GLUT1. Activity is measured by DNA content using SYBR green in vitro
# Solute carrier family 2, facilitated glucose transporter member 1 (Homo sapiens), sequence (P11166 whole entry): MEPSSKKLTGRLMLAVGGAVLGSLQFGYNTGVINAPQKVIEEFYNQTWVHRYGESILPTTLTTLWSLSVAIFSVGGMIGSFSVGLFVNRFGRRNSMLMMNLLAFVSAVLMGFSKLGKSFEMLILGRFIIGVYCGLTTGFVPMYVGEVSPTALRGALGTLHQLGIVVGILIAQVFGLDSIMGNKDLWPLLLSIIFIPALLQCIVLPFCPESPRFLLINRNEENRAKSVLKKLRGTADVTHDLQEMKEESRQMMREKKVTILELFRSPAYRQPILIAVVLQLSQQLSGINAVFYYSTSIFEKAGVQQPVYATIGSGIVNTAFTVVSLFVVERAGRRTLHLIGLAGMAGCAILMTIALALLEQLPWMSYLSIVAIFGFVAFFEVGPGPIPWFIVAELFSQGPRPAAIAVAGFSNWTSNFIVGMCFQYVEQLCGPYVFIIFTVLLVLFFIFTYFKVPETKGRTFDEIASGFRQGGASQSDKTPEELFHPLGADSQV
# [2] = target: Hexose transporter 1 (Plasmodium falciparum) (UniProt O97467); experiment: ST_JUDE_LEISH: Cytotoxicity at 2uM final concentration against transgenic Leishmania Mexicana promastigotes LmPfHT that are glucose transport deficient and complemented with the Plasmodium falciparum hexose transporter. Activity is measured by DNA content using SYBR green in vitro
# [3] = target: Glucose transporter (Leishmania mexicana) (UniProt O61059); experiment: ST_JUDE_LEISH: Cytotoxicity at 2uM final concentration against transgenic Leishmania Mexicana promastigotes LmGT2 that are glucose transport deficient and complemented with the L. Mexicana glucose transporter 2. Activity is measured by DNA content using SYBR green in vitro
Compound,inhibition [1],inhibition [2],inhibition [3]
OC(CNCc1ccccc1OCc1ccccc1)c1cccc(C(F)(F)F)c1 (stereo unspecified),15.1%,11.6%,10.8%
CCOC(=O)C1=C(C)NC2=C(C(=O)C(C(=O)OC)C(C)C2)C1c1cc(Br)c(OCC)c(OC)c1 (stereo unspecified),8.37%,6.84%,6.67%
CS(=O)(=O)N1CC2(CCN(CCC(NC(=S)Nc3ccccc3)c3ccc(Cl)c(Cl)c3)CC2)c2ccccc21 (stereo unspecified),3.72%,1.67%,-0.39%
Cc1cccc(-c2nn(-c3ccccc3)c3[nH]c(=O)c(CNC4CCCC4)cc23)c1,2.26%,2.39%,-0.29%
CN(C)CCOC(=O)C1(O)CCC2CC1C2(C)C (stereo unspecified),2.52%,2.06%,2.45%
CCN(CC)CCN(Cc1ccc(-c2ccc(C(F)(F)F)cc2)cc1)C(=O)Cn1c(CCc2ccc(F)c(F)c2F)nc(=O)c2ccccc21,8.82%,7.31%,10.2%
COc1cc(-c2nc(-c3ccccc3)c(-c3ccccc3)[nH]2)ccc1OCCN(C)C,1.69%,1.4%,0.91%
COc1ccc(-c2cnc3[nH]cc(-c4ccc(CCC(=O)O)cc4)c3c2)cn1,5.06%,4.52%,6.38%
N=C(N)NN=Cc1ccccc1OCc1ccccc1Cl,-0.49%,2.44%,0.38%
CC(C)C1=C[C@H]2C[C@]3(C4OCCO4)[C@@H]4CC[C@@H](C)[C@H]4C[C@@]2(COCc2cccc(C#N)c2)[C@]13C(=O)OC(c1ccccc1)c1ccccc1,4.12%,3.24%,2.75%
Cc1ccccc1C1CCN(C2CCC(NC(=O)c3ccc(-c4ccccc4)s3)CC2)CC1 (stereo unspecified),1.32%,0.48%,0.02%
NC(=O)c1ccccc1Nc1nc(Nc2cc[nH]n2)ncc1Cl,6.52%,4.28%,7.47%
COCCNCc1cccc(-c2cccc(CNC3CCN(Cc4ccccc4)CC3)c2)c1,2.73%,2.84%,2.88%
Cc1cc(N(C)C)nc(Nc2ccc(NC(=O)c3c(F)cccc3F)cc2)n1,6.1%,6.29%,-2.85%
O=C(N[C@@H](CC1CCCCC1)C(=O)NCCN1CCCCC1)c1ccc(O)c(-c2ccc(Cl)c(Cl)c2)c1,0.75%,1.44%,0.7%
Cc1cccc2nc(-c3cccc(-c4ccc(NC(=O)Cc5c[nH]cn5)cc4)c3)[nH]c12,-1.66%,-0.73%,-0.58%

Compound,inhibition [1],inhibition [2],inhibition [3]
N=C(N)c1ccc(Nc2nccc(Nc3nc(-c4ccccc4)cs3)n2)cc1,0.38%,0.47%,-0.9%
CCOc1ccc2nc(C)cc(N/N=C/c3cccc([N+](=O)[O-])c3)c2c1,0.39%,0.05%,-1.04%
Cc1csc(-c2nonc2NC(=O)COc2ccccc2C(C)C)n1,2.07%,-1.84%,2.3%
CCCNC(=O)C1Cc2c([nH]c3cc(Br)ccc23)C2(CCN(CCc3ccccc3)CC2)N1 (stereo unspecified),2.03%,1.9%,1.75%
O=C(Cn1c(CCc2cccc(F)c2F)cc(=O)c2cccnc21)N(CCCn1ccnc1)Cc1ccc(-c2ccc(C(F)(F)F)cc2)cc1,2.11%,1.17%,0.71%
Cc1nc(Nc2cc(Cl)ccc2O)nc(Nc2cc(Cl)ccc2O)c1[N+](=O)[O-],4.36%,3.14%,1.45%
CCCCCCN1CCCN(Cc2ccc(C(=O)Nc3ccc(F)c(F)c3)cc2)CC1,17.1%,18.5%,12.9%
CC(=O)NCCNc1nccc(N2CCc3ncnc(Nc4ccc(OCc5cccc(F)c5)c(Cl)c4)c3C2)n1,0.07%,-2.13%,-2.74%
CCc1ccc(S(=O)(=O)Nc2ccc(CCN(C)C3CCN(C)CC3)cc2)cc1,3.75%,3.41%,2.27%
CC(=O)Nc1ccccc1OCc1cc2cc(C(=O)N3CCC(N4C(=O)OCc5ccccc54)CC3)ccc2o1,4.21%,2.89%,4.49%
O=C(Cn1c(CCc2cccc(F)c2F)cc(=O)c2cccnc21)N(CCN1CCCC1)Cc1ccc(-c2ccc(C(F)(F)F)cc2)cc1,2.13%,2.76%,1.23%
CCOc1ccc(C(=O)Nc2cc(Br)c3c(c2)CNCC3)cc1Br,11.7%,12.7%,6.15%
COc1nc(Nc2cccc(C)c2)nc(OC)n1,-0.24%,0.66%,0.95%
CS(=O)(=O)c1ccccc1CNC(=O)c1ccc(-c2cccc(-c3nc4cc(C(F)(F)F)ccc4[nH]3)c2)cc1,2.96%,2.74%,2.22%
CN1CCC(NCc2ccc(S(=O)(=O)Nc3ccc(Oc4cccc(Cl)c4)cc3)cc2)CC1,1.15%,1.05%,0.97%
CS(=O)(=O)CCNCc1ccc(-c2ccc3ncnc(Nc4ccc(OCc5ccccc5)c(Cl)c4)c3c2)o1,-0.18%,-1.51%,-1.49%
